A selection: hits, their analogues and other compounds. The true share with any hit is near 10%.
GPT2 inh – blocks human glutamate pyruvate transaminase 2; Q8TD30; Recombinant GPT2, coupled pyruvate oxidase/HRP Amplex Red fluorescence; Potency, µM (series often up to 57.7 µM), usual class: inhibitors; 100,000 compounds, 0.25% hits; further: nearly all actives have a fitted effect of over 60% in size
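Fluorescence read-out: pyruvate from GPT2 turnover coupled to pyruvate oxidase, HRP and Amplex Red (0.2mM ThPP, 0.2U/mL PO and HRP, 50uM Amplex final). Substrates 250uM a-KG, 2mM L-alanine; enzyme 10ng/uL; 30 min RT.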
3T3 cytotox – cytotoxic compounds in NIH 3T3 cells. NIH 3T3 viability, CellTiter-Glo ATP luminescence, 48-72 h. Potency, µM (top dose mostly 96.7 µM), most hits filed as inhibitors. 94,000 compounds, 4.3% hits. AID 1345082; further: nearly all actives have a fitted effect of over 55% in size
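Luminescent ATP readout (CellTiter-Glo, 10 min RT) after 48 or 72 hr compound exposure of NIH 3T3 cells seeded at 400 cells/well in 1536-well format; quantitative HTS.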
NPR1 antag – human Npr1 receptor antagonism; AID 1347048; HEK293 hNpr1 GloSensor cGMP, ANP-stimulated luminescence; 76,000 compounds, 1.6% hits; Potency, µM (highest dose often 46.3 µM), most hits filed as inhibitors; P16066; calls by dose curve; further: nearly all actives have a fitted effect of over 60% in size
Target sequence (P16066 whole entry, looked up): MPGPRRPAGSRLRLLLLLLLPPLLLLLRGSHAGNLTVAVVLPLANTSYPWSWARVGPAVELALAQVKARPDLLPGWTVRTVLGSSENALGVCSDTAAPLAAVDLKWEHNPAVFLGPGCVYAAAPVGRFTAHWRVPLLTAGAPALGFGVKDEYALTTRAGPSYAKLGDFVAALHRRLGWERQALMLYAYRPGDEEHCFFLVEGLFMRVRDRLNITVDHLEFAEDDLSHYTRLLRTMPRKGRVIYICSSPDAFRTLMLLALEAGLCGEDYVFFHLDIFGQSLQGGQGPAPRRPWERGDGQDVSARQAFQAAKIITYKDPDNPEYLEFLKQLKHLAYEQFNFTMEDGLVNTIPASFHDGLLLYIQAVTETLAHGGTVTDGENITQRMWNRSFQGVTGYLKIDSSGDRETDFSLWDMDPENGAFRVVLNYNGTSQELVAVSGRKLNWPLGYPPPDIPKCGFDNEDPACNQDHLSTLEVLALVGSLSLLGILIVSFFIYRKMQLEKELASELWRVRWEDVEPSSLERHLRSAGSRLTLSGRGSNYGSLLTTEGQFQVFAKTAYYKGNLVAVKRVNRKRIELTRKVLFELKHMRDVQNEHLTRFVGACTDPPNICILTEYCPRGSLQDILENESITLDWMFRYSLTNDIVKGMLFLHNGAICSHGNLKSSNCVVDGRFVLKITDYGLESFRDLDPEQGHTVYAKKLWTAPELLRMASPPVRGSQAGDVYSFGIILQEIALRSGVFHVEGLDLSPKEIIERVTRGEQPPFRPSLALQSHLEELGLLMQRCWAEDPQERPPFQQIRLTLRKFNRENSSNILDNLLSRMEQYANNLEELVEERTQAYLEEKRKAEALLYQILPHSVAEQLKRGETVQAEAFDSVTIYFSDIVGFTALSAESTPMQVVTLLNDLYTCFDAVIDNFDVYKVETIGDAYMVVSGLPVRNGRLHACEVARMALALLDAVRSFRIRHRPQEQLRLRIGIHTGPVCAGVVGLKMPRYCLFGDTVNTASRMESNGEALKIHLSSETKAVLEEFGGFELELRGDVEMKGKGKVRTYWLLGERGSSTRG
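HEK293 cells stably expressing human Npr1 and cGMP GloSensor pGS-40F, loaded 2 h with 2% GloSensor reagent, given compound 30 min at room temperature. Luminescence read before and 20 min after 0.1 nM hNppA.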
HEK293 tox – cytotoxic compounds in HEK 293 cells | 94,000 compounds, 6.6% hits | Potency, µM (doses to about 115 µM), hits mostly inhibitors | HEK 293 viability, ATP luminescence (CellTiter-Glo), 48-72 h; further: nearly all actives have a fitted effect of over 60% in size
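ATP-coupled CellTiter-Glo luminescence served as viability read-out, recorded 10 min after reagent addition at room temperature. HEK 293 cells, 250 cells/well, had been incubated with pintool-transferred compound for 48 or 72 hr at 37 degree Celsius.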
Luciferase inh – Photinus pyralis luciferase inhibition; 76,000 compounds, 2.5% hits; AID 1347043; Potency, µM (titrated, usually from 115 µM), usual class: inhibitors; purified P. pyralis luciferase, luminescence, biochemical; P08659; further: nearly all actives have a fitted effect of over 65% in size
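Purified P. pyralis luciferase (10nM final) in 50mM Tris acetate pH 7.5, 10mM Mg acetate, 0.01% Tween-20, 0.05% BSA with 10uM D-luciferin and 10uM ATP. Compounds titrated qHTS. Luminescence imaged on CCD.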
NPR1 antag cnf – hNpr1 antagonism, confirmation assay; shares compounds with NPR1 antag; HEK293 hNpr1 cGMP GloSensor luminescence, ANP-stimulated; Potency, µM (titrated, usually from 57.6 µM), usual class: inhibitors; 1,400 compounds, 76% hits; AID 1347044; calls by dose curve; further: nearly all actives have a fitted effect of over 70% in size
NPR2 antag – selectivity test of Npr1 antagonists against human Npr2; 1,400 compounds, 67% hits; HEK293 hNpr2 GloSensor cGMP luminescence, CNP-stimulated; Potency, µM (titrated, usually from 57.6 µM), actives largely listed as inhibitors; shares compounds with NPR1 antag; calls by dose curve; further: nearly all actives have a fitted effect of over 70% in size
FLuc counter – counter-screen for Npr1 antagonists: firefly luciferase inhibitors; shares compounds with NPR1 antag; purified FLuc enzyme, luminescence, Km substrate; Potency, µM (series often up to 57.6 µM), hits mostly inhibitors; 1,400 compounds, 0.7% hits; AID 1347047
GloSensor ctrl – control cell line activity, Npr1 antagonist counter-screen; shares compounds with NPR1 antag; HEK293 GloSensor cGMP, SNP-stimulated, luminescence; Potency, µM (highest dose often 57.6 µM), actives largely listed as inhibitors; 1,400 compounds, 69% hits; AID 1347051; calls by dose curve; further: nearly all actives have a fitted effect of over 70% in size
Of the large screens only hits and unclear results are named; the others gave an inactive call (follow-up assays come after a bar, where shown). Unless noted, the call rests on the fitted dose curve; in most records, active means well fitted curve in the direction sought with a large enough effect; inconclusive means small, poorly fitted or top-dose-only effect, or another doubt; inactive means no such curve, though single readings can be large; an effect the other way counts as inactive or inconclusive.

COc1ccc(C(=O)N2CCN(C(=O)c3nnn4c3COC(c3ccc(Cl)cc3)C4)CC2)c(C)c1 (stereo not given)	3T3 cytotox inconclusive, NPR1 antag 10µM, HEK293 tox inconclusive | NPR1 antag cnf 19µM | NPR2 antag 19µM | FLuc counter inactive | GloSensor ctrl 14µM
COc1ncccc1-c1cnc2[nH]cc(CC(=O)Nc3cccc(Cl)c3)c2c1	3T3 cytotox inconclusive, NPR1 antag inconclusive, HEK293 tox 32µM | NPR1 antag cnf 40µM | NPR2 antag inconclusive | FLuc counter inactive | GloSensor ctrl 44µM
CC1=NS(=O)(=O)N(C)C=C1C(=O)OCc1nc(-c2cccc(C)c2)no1	3T3 cytotox inconclusive, NPR1 antag 11µM, HEK293 tox inconclusive | NPR1 antag cnf 15µM | NPR2 antag 14µM | FLuc counter inactive | GloSensor ctrl 14µM
CC(=O)N1C[C@@H](F)[C@@H](OCc2nc3ccc(C(F)(F)F)cc3[nH]2)C1	none
CCc1cnc(C)nc1N1CCOC(c2ccc(Cl)cc2)C1 (stereo not given)	GPT2 inh inconclusive, 3T3 cytotox inconclusive, NPR1 antag 10µM, HEK293 tox 11µM | NPR1 antag cnf 14µM | NPR2 antag 15µM | FLuc counter inactive | GloSensor ctrl 12µM
Cc1ccc2nc(CO[C@H]3CN(Cc4ccc(F)c(F)c4)C[C@H]3F)[nH]c2c1	3T3 cytotox inconclusive, HEK293 tox inconclusive
Cc1nn2c(c1-c1ccccc1[S+](C)(=O)[O-])N(C(=O)Cc1ccccc1)CCC2	3T3 cytotox inconclusive
COc1ccc(CN2C(=O)[C@@H]3C[C@@H](CN3C3CCC3)Oc3ccccc32)cc1	3T3 cytotox 32µM, NPR1 antag inconclusive, HEK293 tox inconclusive | NPR1 antag cnf inactive | NPR2 antag inconclusive | FLuc counter inactive | GloSensor ctrl inactive
CCOc1ccc(C(=O)N2C[C@@H](CO)[C@H](C(=O)NC)C2)cc1	none
COc1ccc(-c2cnc3[nH]cc(CC(=O)Nc4ccc(OC)nc4)c3c2)cc1	3T3 cytotox inconclusive, NPR1 antag inconclusive, HEK293 tox inconclusive | NPR1 antag cnf inconclusive | NPR2 antag inconclusive | FLuc counter inactive | GloSensor ctrl inconclusive
CCCn1cc(-c2ccnc(NCc3cccc(C)c3)n2)c(C)n1	3T3 cytotox inconclusive, HEK293 tox inconclusive
CCc1ccc(S(=O)(=O)c2nnn3c2nc(NCc2ccc(F)cc2)c2ccccc23)cc1	3T3 cytotox inconclusive (no result: NPR1 antag, Luciferase inh)
Cc1nnc2ccc(N3CCOCC3)nn12	none
COc1ccc(C2Cn3nnc(C(=O)N4CCN(C(=O)Cc5ccc(Cl)cc5)CC4)c3CO2)cc1 (stereo not given)	NPR1 antag inconclusive | NPR1 antag cnf 19µM | NPR2 antag inconclusive | FLuc counter inactive | GloSensor ctrl 22µM
COc1ccc(CNC(=O)c2cc3n(n2)CC(c2ccc(Cl)cc2)OC3)cc1 (stereo not given)	3T3 cytotox inconclusive, NPR1 antag 22µM, HEK293 tox 32µM | NPR1 antag cnf 27µM | NPR2 antag 22µM | FLuc counter inactive | GloSensor ctrl 22µM
O=Cc1ccccc1-c1cccc(O)c1	3T3 cytotox inconclusive, HEK293 tox inconclusive (no result: NPR1 antag, Luciferase inh) | NPR1 antag cnf inconclusive | NPR2 antag 49.9µM | FLuc counter inconclusive | GloSensor ctrl inconclusive
COc1cccc(-c2cc3c(=O)n(CCNC(=O)c4cccnc4)ccn3n2)c1	Luciferase inh inconclusive
Cn1nccc1C(=O)N1CCC2(CC1)OCCN(Cc1ccccc1F)C2=O	NPR1 antag 32µM, HEK293 tox inconclusive | NPR1 antag cnf 35µM | NPR2 antag 31µM | FLuc counter inactive | GloSensor ctrl 31µM
NC(=O)COc1ccc(C(=O)N[C@@H]2CN(Cc3ccccn3)CCC[C@H]2O)cc1	3T3 cytotox inconclusive, HEK293 tox inconclusive
COc1ccc(-c2[nH]nc3ncc(-c4cccc(F)c4)nc23)c(C)c1	3T3 cytotox inconclusive, HEK293 tox inconclusive
Cn1ccnc1C(O)c1cc2n(n1)CCN(Cc1ccc(CO)o1)C2 (stereo not given)	none
COc1ccccc1-c1ccc(C(=O)N2CCC(C(=O)NCc3ccccc3)CC2)cc1	3T3 cytotox inconclusive, HEK293 tox inconclusive (no result: NPR1 antag, Luciferase inh)
Cc1cc(NC(=O)C(C)(C)Oc2nn(CCOc3ccccc3)c3ccccc23)n(C)n1	3T3 cytotox inconclusive, NPR1 antag 25.1µM, HEK293 tox inconclusive | NPR1 antag cnf 35.3µM | NPR2 antag 35.3µM | FLuc counter inactive | GloSensor ctrl 31.4µM
COCc1ccc2c(c1)c(OC(C)(C)C(=O)NCCN1CCOCC1)nn2Cc1ccccc1	3T3 cytotox inconclusive, HEK293 tox inconclusive
COCCOC1CCOC2(CCN(S(=O)(=O)c3cccc(OC)c3)CC2)C1 (stereo not given)	none
FC(F)(F)c1ccc(N2C3CCC2CN(Cc2cccs2)C3)cc1	3T3 cytotox inconclusive, HEK293 tox inconclusive (no result: NPR1 antag, Luciferase inh) | NPR1 antag cnf 24.1µM | NPR2 antag 21.5µM | FLuc counter inactive | GloSensor ctrl 17.1µM
Cc1ccc2oc(C(=O)N(C)Cc3cc(-c4ccccc4)no3)c(C)c2c1	HEK293 tox inconclusive
COc1ccc(-n2nc(C3CCN(C(=O)C(C)(C)C)CC3)[nH]c2=O)cc1	3T3 cytotox inconclusive
O=C(C1CCOCC1)N1CCC(c2noc(-c3cnccn3)n2)C1 (stereo not given)	none
CC(C)C[C@@H]1N[C@H](C(=O)NCCCn2ccnc2)Cc2c[nH]c3cccc1c23	3T3 cytotox inconclusive, HEK293 tox inconclusive
CSc1ncc(CN2CCC(n3nccc3NC(=O)Cc3ccccc3)CC2)cn1	none
